Reference: PubChem BioAssay (NCI)
Compounds without any hit were thinned out: in the full panel of roughly 83,000, 20% have a hit.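 Interpretation: 100, growth as untreated; towards 0, rising growth inhibition; 0, no net growth; 0 to -100, cell death. Compounds scoring below 10 were considered active.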 A number with no mark means an inactive call. Activity calls are given as the source filed them.

Tests used:
Experiment in all cases: NCI-60 one-dose screen, 48 h (100 = growth as untreated, 0 = no growth, -100 = all killed)
Conditions in all cases: 10 µM unless noted
HCT-15 colon = test system: HCT-15 colon
HT29 colon = test system: HT29 colon
SNB-75 CNS = test system: SNB-75 CNS
SNB-19 CNS = test system: SNB-19 CNS
U251 CNS = test system: U251 CNS
PC-3 prostate = test system: PC-3 prostate
SK-MEL-5 melanoma = test system: SK-MEL-5 melanoma
UACC-62 melanoma = test system: UACC-62 melanoma
LOX IMVI melanoma = test system: LOX IMVI melanoma
SK-MEL-28 melanoma = test system: SK-MEL-28 melanoma

Structure (SMILES)	growth (HCT-15 colon)	growth (HT29 colon)	growth (SNB-75 CNS)	growth (SNB-19 CNS)	growth (U251 CNS)	growth (PC-3 prostate)	growth (SK-MEL-5 melanoma)	growth (UACC-62 melanoma)	growth (LOX IMVI melanoma)	growth (SK-MEL-28 melanoma)
Oc1ccc([S+](c2ccc(O)cc2)c2ccc(O)cc2)cc1	97.4%	108%	92.5%	99.7%	103%	97.9%	100%	101%	107%	105%
CC(C)OCC1CO1 (stereo not given)	100%	103%	92.7%	99.7%	102%	106%	108%	98.9%	113%	110%
Clc1ccc(N/N=C(\c2ccccc2)c2ccccn2)nc1	17.9%	19.3%	25.2%	24.4%	9.27% (active)	28.6%	-36% (active)	-18.3% (active)	-1.02% (active)	25.4%
C=C(C)C(C(=O)OCC)(C(=O)OCC)C(C)C	102%	116%	86.5%	99.9%	102%	108%	98.3%	103%	102%	97%
O=C(/C=C\c1ccccc1Cl)c1ccccc1	89.9%	92.3%	86.7%	94.9%	79.3%	93.8%	92.2%	89.7%	82.1%	110%
CCCCCCCCCCCCCCCCNC(=S)N/N=C/c1ccc(OC)cc1	108%	102%	113%	99.8%	97.9%	88.5%	99.9%	93.2%	108%	109%
COc1ccc2c(c1)/C(=C1/S/C(=N/c3nnc(C)s3)NC1=O)C(=O)N2Cc1ccc(Br)cc1	27.5%	35.4%	45.7%	24.7%	14.3%	21.9%	36.3%	32.9%	32.1%	32.6%
